Results on 21 molecules are retold here after PubChem BioAssay (Tox21).

Results filed as inconclusive are left out. A number with no mark means an inactive call. The source made the active and inactive calls. The call rests on the fitted dose curve.
On the % scale 0 is the no-effect control and ±100 the full control effect; potency means the concentration at half of the fitted maximal effect.

A short description of this experiment: qHTS assay for small molecule agonists of the antioxidant response element (ARE) signaling pathway - cell viability counter screen (AID 743203). Further: nearly all actives have a fitted effect of over 55% in size. The conditions noted are these: ARE-bla HepG2 viability, CellTiter-Glo luminescence, 16 h; series mostly up to 73.3 µM; viability change, negative = cytotoxic: at the top concentration. In outline: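 Luminescence read-out (CellTiter-Glo, 30 min at room temperature) measured cell viability in the same wells as the ARE beta-lactamase reporter. HepG2 ARE-bla cells were treated with compounds for 16 hrs at 37C/5% CO2.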
For orientation: qHTS replaces the single test concentration by a dilution series.
In the case of `CC(C)N(C(=O)SC/C(Cl)=C/Cl)C(C)C`, the “viability change, negative = cytotoxic” value is 0.477% [at 94.8 µM].
Turning to `O=[N+]([O-])c1ccc(CCl)cc1`, the “viability change, negative = cytotoxic” value is -4.41%.
Still for that read-out and setting: as for `COC(=O)c1cc(Oc2ccc(Cl)cc2Cl)ccc1[N+](=O)[O-]`, the figure is 2.1%; as for `CCOC(=O)CCN(SN(C)C(=O)Oc1cccc2c1OC(C)(C)C2)C(C)C`, 6.89%; as for `CC(C)Br`, 0.965%.
`CCOP(=S)(OCC)Oc1cc(C)nc(N(CC)CC)n1`: the “viability change, negative = cytotoxic” value was -5.15%.
For `Clc1cc(Cl)c(-c2cc(Cl)c(Cl)cc2Cl)cc1Cl`, the “viability change, negative = cytotoxic” value was 0.957%.
The same measure, in the same setting: then `CNC(=O)CSP(=O)(OC)OC`, with 4.63%; and `O=S(=O)(O)F`, with 4.77% [at 94.8 µM]; and `CC(C)=CC1C(C(=O)OC(C#N)c2cccc(Oc3ccccc3)c2)C1(C)C` (stereo unspecified), with -15.3%.
On the same count and under the same terms, as for `COc1ccc2[nH]cc(CCN(C(C)C)C(C)C)c2c1`, the figure is -15.3% [at 94.8 µM].
On the same count and under the same terms, as for `CCCCC/C=C\C/C=C\C/C=C\C/C=C\CCCC(=O)NCC(=O)O`, the figure is 0.172%; as for `CC1(C)C(C=C(Cl)Cl)C1C(=O)OC(C#N)c1ccc(F)c(Oc2ccccc2)c1` (stereo unspecified), -9.95%.
As for `O=S1OCC2C(CO1)C1(Cl)C(Cl)=C(Cl)C2(Cl)C1(Cl)Cl` (stereo unspecified), the Potency was 54.4 µM (active).
For the molecule `CN(C)c1ccc(N)cc1`, the “viability change, negative = cytotoxic” value is -0.333%.
Regarding `Cc1ccn2nc(S(=O)(=O)Nc3c(F)cccc3F)nc2n1`, the “viability change, negative = cytotoxic” value is 5.36%.
In the case of `ClC1(Cl)C2(Cl)C3(Cl)C4(Cl)C(Cl)(Cl)C5(Cl)C3(Cl)C1(Cl)C5(Cl)C24Cl` (stereo unspecified), the “viability change, negative = cytotoxic” value is -8.73%.
Still for that read-out and setting: as for `Cc1cnc2c(C(=O)O)c(Cl)ccc2c1`, the figure is 3%; as for `CNC(=O)Oc1cc(C)cc(C(C)C)c1`, 0.432%; as for `N#Cc1ccc(N(CC(N)=O)CC(F)(F)F)cc1C(F)(F)F`, 8.12%.
Regarding `Clc1ccc(C(c2ccc(Cl)cc2)C(Cl)Cl)cc1`, the Potency is 54.5 µM (active).
